A selection: hits, their analogues and other compounds. The true share with any hit is near 2.2%.
KLF5 inhibitor: KLF5 expression inhibitors, primary screen, DLD-1 cells, luminescence; 0.23% of 290,000 active; AID 1700, 2009; DLD-1 KLF5 promoter-luciferase reporter; inhibition, % at 5 µM;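 active means inhibition above a per-plate limit of that plate's mean compound inhibition plus 3 SD, cut at about 60% in these data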;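 further: 0% = DMSO wells and 100% = LY294002 at 200 µM; higher means less KLF5 promoter-driven luciferase light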
IEC-6 tox: cytotoxicity in IEC-6 intestinal epithelial cells, primary screen, cytotoxicity control for KLF5 inhibitor project, cell-based, luminescence; inhibition, % at 5 µM; IEC-6 cytotoxicity, luminescence viability; 0.78% of 290,000 active; in the data active means inhibition above about 22%;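 further: 0% = plate median of test compound wells and 100% = cytotoxic reference compound wells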
APP transl inh: inhibitors of APP translation via 5'UTR reporter, primary screen, APP 5'UTR luciferase, SH-SY5Y cells. SH-SY5Y APP 5'UTR-luciferase reporter, luminescence. inhibition, % at 2 µM. 0.82% of 190,000 active;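 active means inhibition above a set limit, derived from the sample mean plus 3 SD, cut at about 45% in these data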
aSyn 5UTR inh: MLPCN primary screen, SNCA 5' untranslated region; alpha-synuclein 5'UTR reporter, inhibitor activity; 0.82% of 300,000 active; inhibition, % (tested at 7.5 µM); in the data active means inhibition above about 60%;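 further: H4 neuroglioblastoma cells stably carrying SNCA 5'UTR luciferase fusion; 0% = DMSO wells and 100% = positive control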
BaF3 tox: parental Ba/F3 cell viability inhibition, counter-screen for JAK2V617F inhibitor project, murine pro-B, CellTiter-Glo luminescence. CellTiter-Glo ATP luminescence. inhibition, % at 5.6 µM. 1.1% of 220,000 active;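 active means inhibition above a per-campaign cutoff, the mean inhibition of all tested compounds plus 3 SD, cut at about 27% in these data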;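 further: 0% = DMSO wells and 100% = JAK Inhibitor I control wells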
Ba/F3 V617F tox: reduced viability of JAK2V617F-dependent Ba/F3 cells, primary screen, JAK2V617F inhibitor project, cell-based, Ba/F3 EpoR-JAK2V617F, luminescence | 1.1% of 220,000 active | ATP luminescence | inhibition, % at 5.6 µM;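 active means inhibition above the campaign mean plus 3 SD over all tested compounds, cut at about 24% in these data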;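 further: cytokine-independent growth of Ba/F3 cells driven by EpoR plus mutant JAK2; 0% = DMSO-treated cells and 100% = JAK inhibitor I control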
An asterisk follows results filed as active; ? = inconclusive; / = not tested or not shown.

SMILES | KLF5 inhibitor | IEC-6 tox | APP transl inh | aSyn 5UTR inh | BaF3 tox | Ba/F3 V617F tox
Oc1ccc(COCc2ccccc2)c2cccnc12 | -3.7 | 2.8 | 19.0 | ? | 1.3 | 9.2
Cn1cc(C(=O)c2ccc(Cl)cc2Cl)cc1C(=O)N/N=C(\N)COc1ccc(Cl)cc1Cl | 6.3 | 6.1 | 6.6 | 64.9* | 8.8 | 0.4
O=S(=O)(c1ccc(NC(=S)NCc2cccnc2)cc1)N1CCCCC1 | 14.5 | 4.2 | / | 86.4* | -6.6 | 18.7
C=C[C@H]1CN2CC[C@H]1C[C@H]2[C@H](O)c1ccnc2ccc(OC)cc12 | / | / | / | -5.0 | / | /
Cc1ccc(C(=O)Nc2cccc(C(F)(F)F)c2)cc1NC(=O)c1ccno1 | / | / | / | 94.9* | / | /
CCC(C(=O)NC1CCCCC1)n1c2ccccc2c2nc(=O)cc(C)n21 (configuration not stated) | -28.0 | -4.8 | / | -58.4 | / | /
Cn1c(-c2ccccc2[N+](=O)[O-])[n+](C)c2ccccc21 | -32.1 | -2.2 | / | 15.8 | 57.9* | 57.4*
CCOC(=O)c1ccc(OCC2NCCc3cc(OC)c(OC)cc32)cc1 (configuration not stated) | -27.1 | 1.4 | / | 11.8 | / | /
O=C(NCc1ccccc1)c1ccc(S(=O)(=O)N2CCCC2)cc1 | 2.5 | 4.5 | 50.9* | 28.5 | -0.5 | -3.3
Cc1nc2ccccc2n1CC(=O)NC(C)C1CC2CCC1C2 (configuration not stated) | -3.9 | 3.7 | -7.7 | -5.6 | 48.8* | 40.4*
COc1ccc(S(=O)(=O)N2c3ccc(F)cc3CCC2C)cc1 (configuration not stated) | / | / | / | 112.2* | / | /
CSc1ccc2c(c1)N(CCC1CCCCN1C)c1ccccc1S2 (configuration not stated) | -10.2 | / | -0.9 | 109.5* | 6.3 | -0.4
Clc1ccc(-n2ncc3c(N4CCCCCC4)ncnc32)cc1 | 2.6 | 3.2 | -26.9 | 77.9* | 0.1 | -3.6
Cc1scc(C(=O)N/N=C/c2ccc([N+](=O)[O-])o2)c1C | -37.8 | 0.1 | / | 84.8* | / | /
COc1cc(C(=O)Nc2ccc3c(c2)Cc2ccccc2-3)cc(OC)c1OC | 11.0 | 6.1 | 3.5 | -7.5 | -0.8 | -4.6
COc1cc(O)ccc1/C=N/NC(=O)c1ccc([N+](=O)[O-])cc1 | -2.4 | -7.4 | -12.4 | 7.6 | 4.8 | -2.5
Cc1cc(C)c2c(=O)[nH]c(SCC(=O)N3CCCCC3)nc2n1 | 6.8 | 5.1 | 25.0 | -10.4 | 36.6* | 37.0*
CCCC(C)NC(=S)NC(=O)c1cc(S(=O)(=O)N2CCOCC2)ccc1C (configuration not stated) | 14.1 | -3.3 | -18.1 | 41.1 | 4.5 | -0.8
Cc1ccc(-c2csc(=Nc3cccnc3)n2CCCN2CCCC2=O)cc1C | 23.8 | -2.4 | 11.2 | 32.3 | 54.0* | 64.1*
CCN(CC)S(=O)(=O)c1ccc(N/N=C(\C)c2ccc(OC)cc2O)nc1 | 19.7 | -3.1 | / | 78.2* | -2.7 | 1.4
Nc1nc(Nc2ccccc2)nc(N2CCOCC2)c1[N+](=O)[O-] | -11.4 | -5.6 | 57.7* | 16.5 | 5.3 | -1.5
O=C(Cn1cnc2ccccc2c1=O)N1CCc2ccccc2C1 | -21.4 | -1.5 | 8.1 | -5.6 | 7.5 | -3.7
CN=c1scc(-c2ccccc2Br)n1/N=C/c1ccc[nH]1 | -26.8 | -3.6 | -174.2 | 64.0* | 8.9 | 4.7
Cc1nc2ccc3nc(NC(=O)C4COc5ccccc5O4)sc3c2s1 (configuration not stated) | -1.1 | 3.4 | 10.3 | 3.1 | 3.6 | 0.9
COc1cc(/C=N/NC(=O)c2ccccn2)ccc1OC(=O)c1cccs1 | -66.2 | -0.3 | / | -49.6 | / | /
SMILES | KLF5 inhibitor | IEC-6 tox | APP transl inh | aSyn 5UTR inh | BaF3 tox | Ba/F3 V617F tox
Nc1nc(N)c2cc(Sc3ccc4ccccc4c3)ccc2n1 | 26.3 | 80.9* | / | 96.1* | 101.2* | 95.7*
COc1cccc(-c2cc(=O)c3cc(NC(=O)c4ccc(Cl)cc4)ccc3[nH]2)c1 | -9.6 | 4.3 | 78.0* | -68.4 | 10.2 | 1.3
Cc1cccc(CN2CCC(Oc3ccc(C(=O)N4CCCCC4)cc3)CC2)c1 | -20.9 | 3.6 | / | -1.9 | / | /
O=C(CSc1nnc(CNC(=O)c2ccc(F)cc2)o1)Nc1nccs1 | -43.8 | -9.2 | / | -8.5 | / | /
CCc1nnc(N/N=C/c2cccs2)n1N | -18.1 | 94.4* | 14.4 | 14.8 | 0.3 | 2.7
COc1ccc(CCNC(=O)CCc2nnc(Cc3ccc4c(c3)OCO4)o2)c(OC)c1 | -45.9 | -4.0 | / | 11.4 | / | /
Oc1ccccc1-c1nnc(SCCN2CCOCC2)n1Cc1ccccc1 | 49.2 | -1.1 | 37.4 | 80.7* | 82.6* | 94.2*
Nc1c(C(=O)Nc2nc3ccccc3s2)sc2nc(-c3cccs3)ccc12 | -71.1 | 2.2 | -109.7 | 105.7* | -1.7 | -4.1
O=C(c1ccccc1)N1CCC(c2nc(-c3ccc(S(=O)(=O)NCC4CCCO4)cc3)no2)CC1 (configuration not stated) | -19.4 | 1.8 | / | 28.2 | 4.9 | 3.1
c1ccc2nc(-c3nc4ccccc4[nH]3)ccc2c1 | -63.9 | 10.2 | -191.9 | 74.4* | 14.7 | 12.0
O=C(Cn1ncc2c(=O)oc3ccccc3c21)NCc1cccnc1 | -22.3 | 8.7 | -0.6 | 7.4 | 10.7 | 4.7
O=S(=O)(NCc1ccncc1)c1ccc(S(=O)(=O)NCC2CCCO2)cc1 (configuration not stated) | 18.1 | 1.3 | 4.0 | 7.7 | 28.2* | 25.2*
CCSc1nnc(-c2ccc(S(=O)(=O)N3CCCC3)cc2)n1C | -6.4 | 1.5 | 72.6* | -35.6 | 1.2 | 0.0
COc1ccc(/C=N/NC(=S)Nc2cccc(C(=O)O)c2)cc1 | -29.2 | -3.1 | -29.4 | 30.0 | 2.6 | -2.8
COc1cccc(CN2CCNC(=O)C2CC(=O)NCC(C)(C)N2CCOCC2)c1OC (configuration not stated) | -17.5 | -2.7 | / | 7.3 | / | /
CC(=O)c1cccc(S(=O)(=O)NC2CCSc3ccccc32)c1 (configuration not stated) | -0.9 | 3.2 | / | 12.9 | / | /
O=C(CN1C(=O)c2ccccc2S1(=O)=O)c1ccccc1F | 8.2 | 2.1 | / | 82.3* | / | /
Clc1ccc2c(NCc3cccs3)ncnc2c1 | -11.2 | 4.7 | / | -23.8 | / | /
CC1(C)C2CCC1(C)C(OCC[N+](C)(C)CC(=O)OC1CCCCC1)C2 (configuration not stated) | 6.5 | 1.8 | 10.1 | 4.3 | 82.6* | 99.9*
CCc1ccc(C2=NN(CCC(=O)NC(C)c3ccc4c(c3)OCCO4)C(=O)CC2)cc1 (configuration not stated) | 20.7 | 2.8 | -12.3 | 0.1 | 1.7 | 2.8
O=C(c1cc2cc(F)ccc2[nH]1)N1CCC(Cc2ccccc2)CC1 | 12.3 | 5.0 | / | -17.4 | / | /
Cn1c(=N)n(CC(=O)O)c2ccccc21 | -33.1 | 1.5 | -0.9 | -9.5 | 7.8 | 7.8
CCOc1cc(/C=N/NC(N)=O)cc(Br)c1OCc1ccccc1 | / | / | / | 45.3 | / | /
CC1CCc2cccc3c2N1c1cc(C#N)c(C#N)cc1O3 (configuration not stated) | -33.0 | 4.7 | 9.2 | 71.4* | 2.8 | 2.3
